The nature of experiment [1]: qHTS assay to identify aromatase inhibitors - cell viability counter screen (AID 743084).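 Also: cells stimulated with testosterone during compound exposure; nearly all actives have a fitted effect of over 55% in size.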 Also: potency is read from the fitted curve at half-maximal effect. Background: In qHTS, concentration-response curves come from the screen itself.
Experiment [2] concerns the target Aryl hydrocarbon receptor (Homo sapiens) (UniProt P35869). Kind of experiment: qHTS assay to identify small molecule that activate the aryl hydrocarbon receptor (AhR) signaling pathway (AID 743085).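 Also: HG2L7.5c1 human HepG2 liver cells with stably integrated DRE-driven firefly reporter; series mostly up to about 70 µM; nearly all actives have a fitted effect of over 15% in size.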 The method, boiled down:
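Steps: seed HepG2-AhR-luc cells; allow 5 h at 37C; pin-transfer test compound or vehicle; incubate 24 h at 37C; add viability dye (30 min, 37C) and read fluorescence; add luciferase substrate (30 min, RT) and read luminescence.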

Experiment [3] is described as follows: qHTS assay to identify small molecule that activate the aryl hydrocarbon receptor (AhR) signaling pathway - cell viability counter screen (AID 743086). Also: nearly all actives have a fitted effect of over 45% in size. Also: potency is read from the fitted curve at half-maximal effect. The method in brief:
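Cytotoxicity counter screen: CellTiter-Fluor signal (30 min, 37 C) in 4000 HepG2 cells/well carrying the DRE-luciferase reporter, following 24 h compound exposure at 37 C.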

Experiment [4] deals with Peroxisome proliferator-activated receptor gamma (Homo sapiens) (UniProt P37231). The experiment can be described thus: qHTS assay to identify small molecule agonists of the peroxisome proliferator-activated receptor gamma (PPARg) signaling pathway (AID 743094; active = well fitted activation curve with a large enough effect in the signal ratio in the repeat runs, not every such curve was filed as active; the % refers to the signal ratio). The method, boiled down:
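HEK293H PPARg-bla cells, 5 h settle at 37C/5% CO2; compound (DMSO) 17 h, 37C; B/G FRET substrate 1 h RT; fluorescence intensity read-out. qHTS format.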

Experiment [5] in a line: qHTS assay to identify small molecule phospholipidosis (PLD) inducers (AID 1259344; active = well fitted curve in the direction sought with a large enough effect; an effect the other way counts as inactive or inconclusive). The method in brief:
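Accumulated phospholipid, stained red by LipidTOX during 24 h compound treatment of HepG2 cells at 37 C, is quantified from images as pit number and intensity, normalised per cell using Hoechst-stained nuclei.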

Experiment [6] deals with Nuclear receptor subfamily 1 group I member 2 (Rattus norvegicus) (UniProt Q9R1A7). Kind of experiment: Rat pregnane X receptor (rPXR) activation by small molecules, qHTS assay (AID 1346983). Also: nearly all actives have a fitted effect of over 20% in size. Also: potency is read from the fitted curve at half-maximal effect. As to conditions: rPXR luciferase reporter cells, One-Glo luminescence, 24 h; max activation: stronger effect = higher value. The method, boiled down: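 Luminescent readout (One-Glo luciferase, 30 min room temperature) followed 24 hr compound treatment at 37 C of rPXR cells plated 2,000 per well and preincubated 5hr; qHTS format with compounds delivered in DMSO.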
Sequence of Nuclear receptor subfamily 1 group I member 2 (Rattus norvegicus) (Q9R1A7 whole entry, looked up): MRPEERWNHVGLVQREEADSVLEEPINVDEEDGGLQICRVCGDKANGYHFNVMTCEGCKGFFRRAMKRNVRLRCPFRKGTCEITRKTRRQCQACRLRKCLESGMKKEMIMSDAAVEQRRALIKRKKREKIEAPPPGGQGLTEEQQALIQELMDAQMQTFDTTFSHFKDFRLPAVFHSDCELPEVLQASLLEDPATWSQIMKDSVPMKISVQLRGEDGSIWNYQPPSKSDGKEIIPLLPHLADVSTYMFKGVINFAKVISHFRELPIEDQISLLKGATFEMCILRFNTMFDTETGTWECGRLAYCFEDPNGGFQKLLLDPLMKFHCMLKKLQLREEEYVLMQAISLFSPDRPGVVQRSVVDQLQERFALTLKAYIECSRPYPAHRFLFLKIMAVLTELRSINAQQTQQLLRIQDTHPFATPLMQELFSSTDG

In experiment [7] the target is Nuclear receptor subfamily 1 group I member 2 (Homo sapiens) (UniProt O75469). The experiment can be described thus: CYP3A4 induction through human pregnane X receptor (PXR) by small molecules, qHTS assay (AID 1346984). Also: nearly all actives have a fitted effect of over 40% in size. The method in brief: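 HepG2-derived DPX-2 line carrying PXR plus a CYP3A4-promoter luciferase reporter; cells plated 5 hr, compound-exposed 24 hr at 37C. CYP3A4 activity probed with 3uM (final) Luciferin-IPA for 3hr, then luciferase read after One-Glo.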

Experiment [8] shares this target. Kind of experiment: Human pregnane X receptor (PXR) activation by small molecules, qHTS assay (AID 1346985). Also: nearly all actives have a fitted effect of over 40% in size. The method in brief:
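DPX-2 cells (HepG2 co-transfected with a PXR response element and a CYP3A4-promoter luciferase construct) were seeded at 2,000 per well, rested 5 hr at 37C, then exposed to DMSO-dissolved compounds for 24 hr. Activation was read as luciferase luminescence.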

Inconclusive results are not listed. A number with no mark means an inactive call. Active and inactive are the calls of the source. Unless noted, calls follow the shape of the dose curve; as a rule, active = well fitted curve in the direction sought with a large enough effect in the repeat runs; inconclusive = weak or mixed curves; inactive = no such curve, though single readings can be large; an effect the other way counts as inactive or inconclusive.
% is scaled to controls: 0 for no effect and ±100 for the full control effect.

Sequence of Aryl hydrocarbon receptor (Homo sapiens) (P35869 whole entry, looked up): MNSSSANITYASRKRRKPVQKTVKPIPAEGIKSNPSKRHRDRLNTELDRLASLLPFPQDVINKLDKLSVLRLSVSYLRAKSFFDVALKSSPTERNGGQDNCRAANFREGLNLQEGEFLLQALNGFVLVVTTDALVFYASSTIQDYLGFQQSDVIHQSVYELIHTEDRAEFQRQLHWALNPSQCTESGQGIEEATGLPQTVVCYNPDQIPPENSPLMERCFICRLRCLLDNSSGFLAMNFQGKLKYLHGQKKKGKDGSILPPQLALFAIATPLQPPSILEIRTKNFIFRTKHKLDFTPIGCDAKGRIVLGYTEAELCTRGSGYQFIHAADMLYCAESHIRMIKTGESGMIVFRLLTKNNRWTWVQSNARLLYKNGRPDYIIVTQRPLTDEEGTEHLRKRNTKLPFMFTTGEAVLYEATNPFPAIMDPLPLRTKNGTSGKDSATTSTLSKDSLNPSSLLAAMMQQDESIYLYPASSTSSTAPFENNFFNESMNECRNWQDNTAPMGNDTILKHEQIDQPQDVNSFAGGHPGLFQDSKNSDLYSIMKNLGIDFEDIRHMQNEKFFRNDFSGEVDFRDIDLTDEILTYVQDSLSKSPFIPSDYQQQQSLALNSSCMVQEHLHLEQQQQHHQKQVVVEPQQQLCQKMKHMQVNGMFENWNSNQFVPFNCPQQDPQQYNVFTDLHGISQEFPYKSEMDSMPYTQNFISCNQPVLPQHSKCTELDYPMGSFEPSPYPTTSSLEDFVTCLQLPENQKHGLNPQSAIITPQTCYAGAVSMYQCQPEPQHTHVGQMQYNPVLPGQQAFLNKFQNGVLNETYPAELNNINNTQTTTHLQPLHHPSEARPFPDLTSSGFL
Sequence of Peroxisome proliferator-activated receptor gamma (Homo sapiens) (P37231 whole entry, looked up): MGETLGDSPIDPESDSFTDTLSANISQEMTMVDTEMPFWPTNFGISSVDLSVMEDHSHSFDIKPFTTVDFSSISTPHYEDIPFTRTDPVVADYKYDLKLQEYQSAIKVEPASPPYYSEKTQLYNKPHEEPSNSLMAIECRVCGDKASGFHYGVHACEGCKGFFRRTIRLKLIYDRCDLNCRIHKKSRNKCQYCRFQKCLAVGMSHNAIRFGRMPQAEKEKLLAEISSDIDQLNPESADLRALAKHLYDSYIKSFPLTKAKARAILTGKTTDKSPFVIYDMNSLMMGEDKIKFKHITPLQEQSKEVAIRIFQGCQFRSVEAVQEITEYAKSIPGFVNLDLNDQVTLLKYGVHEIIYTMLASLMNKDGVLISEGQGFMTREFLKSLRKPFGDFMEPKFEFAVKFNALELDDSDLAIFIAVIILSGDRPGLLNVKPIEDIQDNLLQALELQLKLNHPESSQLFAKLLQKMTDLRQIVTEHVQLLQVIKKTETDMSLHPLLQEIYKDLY

For the compound `Cc1ncc(C[n+]2csc(CCOP(=O)(O)OP(=O)(O)O)c2C)c(N)n1`, the Potency entry in experiment [1], in experiment [2], in experiment [3], in experiment [4], in experiment [5] and in experiment [7] was “inactive” each time. The Potency result in experiment [8] was “inactive”. Further, in experiment [6], the max activation was -0.276%.

As for `COC(=O)CCC[N+](C)(C)C`, the Potency entry in experiment [1], in experiment [2], in experiment [3], in experiment [4], in experiment [5] and in experiment [7] was “inactive” throughout. Also, in experiment [8], the Potency entry was “inactive”. In addition, the max activation in experiment [6] is -0.156%.

For `CS(=O)(=O)OCC(O)C(O)COS(C)(=O)=O` (centres undefined), the Potency entry in experiment [1], in experiment [2], in experiment [3], in experiment [4], in experiment [5] and in experiment [7] was “inactive” in each case. The Potency result in experiment [8] is “inactive”. For the same compound, the max activation in experiment [6] was -4.2%.

For `COC(=O)[C@@H](N)CS`, the Potency result in experiment [1], in experiment [2], in experiment [3], in experiment [4], in experiment [5] and in experiment [7] was “inactive” throughout. For the same compound, in experiment [8], the Potency result is “inactive”. For the same compound, in experiment [6], the max activation is 0.531%.

On to `O=C(O)CO.[NH2-].[NH2-].[Pt+2]`, for which the Potency entry in experiment [1], in experiment [2], in experiment [3], in experiment [4], in experiment [5] and in experiment [7] was “inactive” in each case. Moreover, the Potency result in experiment [8] is “inactive”. Also, the max activation in experiment [6] is -2.14%.

`CC(C)[C@@H]1CC[C@@H](C)C[C@H]1OC(=O)c1ccccc1O`: the Potency entry in experiment [1], in experiment [2], in experiment [3], in experiment [4], in experiment [5] and in experiment [7] was “inactive” each time. The Potency result in experiment [8] was “inactive”. In addition, the max activation in experiment [6] was -0.772%.

Consider `CC(C)[C@@H](C)/C=C/[C@@H](C)[C@H]1CC[C@H]2/C(=C/C=C3\C[C@@H](O)CC[C@@H]3C)CCC[C@]12C`, for which the Potency result in experiment [1], in experiment [2], in experiment [3], in experiment [4], in experiment [5] and in experiment [7] was “inactive” throughout. For the same compound, in experiment [8], the Potency entry is “inactive”. Moreover, the max activation in experiment [6] was -0.157%.

Consider `CC1(O)CCC(C(C)(C)O)CC1` (centres undefined), for which the Potency entry in experiment [1], in experiment [2], in experiment [3], in experiment [4], in experiment [5] and in experiment [7] was “inactive” throughout. Besides, the Potency entry in experiment [8] is “inactive”. Also, the max activation in experiment [6] was -1.3%.

Turning to `CCCCC[C@H](O)/C=C/[C@@H]1[C@H]2C/C(=C/CCCC(=O)O)O[C@H]2C[C@H]1O`, the Potency result in experiment [1], in experiment [2], in experiment [3], in experiment [4], in experiment [5] and in experiment [7] was “inactive” throughout. Besides, the Potency entry in experiment [8] was “inactive”. In experiment [6], the max activation was -0.736%.

For the compound `OC1OC[C@@H](O)[C@H](O)[C@@H]1O` (some centres undefined), the Potency entry in experiment [1], in experiment [2], in experiment [3], in experiment [4], in experiment [5] and in experiment [7] was “inactive” in each case. In addition, the Potency result in experiment [8] was “inactive”. In addition, the max activation in experiment [6] is 0.988%.

As to `CC(=O)Nc1ccc(OC(=O)c2ccccc2O)cc1`, the Potency result in experiment [1], in experiment [2], in experiment [3], in experiment [4], in experiment [5] and in experiment [7] was “inactive” in each case. The Potency entry in experiment [8] was “inactive”. The max activation in experiment [6] is -2.95%.

With `COc1ccc(C[C@@H](C)NC[C@H](O)c2ccc(O)c(NC=O)c2)cc1`, the Potency entry in experiment [1], in experiment [2], in experiment [3], in experiment [4], in experiment [5] and in experiment [7] was “inactive” in each case. Moreover, in experiment [8], the Potency result is “inactive”. Further, the max activation in experiment [6] was -1.9%.

Consider `CCCCCCCCCCCCCCCCCC(=O)OCC(C)O` (centres undefined), for which the Potency in experiment [1] is 18.8 µM (active); in experiment [3] it was 33.5 µM (active). In addition, the Potency entry in experiment [2], in experiment [4], in experiment [5], in experiment [7] and in experiment [8] was “inactive” throughout. For the same compound, the max activation in experiment [6] is -10.2%.

For `Cc1ccc(S(=O)(=O)NC(=O)N[C@@H](C)Cc2ccccc2)cc1`, the Potency entry in experiment [1], in experiment [2], in experiment [3], in experiment [4], in experiment [5] and in experiment [7] was “inactive” each time. In addition, in experiment [8], the Potency entry is “inactive”. The max activation in experiment [6] is 4.79%.

For `CCC(C)[C@@H](N)C(=O)O` (some centres undefined), the Potency entry in experiment [1], in experiment [2], in experiment [3], in experiment [4], in experiment [5] and in experiment [7] was “inactive” each time. Moreover, the Potency entry in experiment [8] is “inactive”. Moreover, the max activation in experiment [6] was -2.74%.

With `CCCCCCCCCCCCCCCCCC[N+](C)(C)CCC[Si](OC)(OC)OC`, the Potency result in experiment [1], in experiment [2], in experiment [3], in experiment [4], in experiment [5] and in experiment [7] was “inactive” in each case. Moreover, the Potency result in experiment [8] is “inactive”. In addition, the max activation in experiment [6] was 6.33%.

With `O=C1c2ccccc2C(=O)C1c1ccc(Cl)cc1`, the Potency entry in experiment [1], in experiment [3], in experiment [4], in experiment [5], in experiment [7] and in experiment [8] was “inactive” each time. The max activation in experiment [6] was -2.83%.

With `CC(=O)N[C@@H]1C(O[C@H]2O[C@H](C(=O)O)C(O)[C@H](O)[C@H]2O)[C@H](O)[C@@H](CO)O[C@H]1O[C@@H]1C(C(=O)O)O[C@@H](O[C@H]2[C@H](O)[C@@H](CO)OC(O)[C@@H]2NC(C)=O)[C@H](O)[C@H]1O` (some centres undefined), the Potency entry in experiment [1], in experiment [3], in experiment [4], in experiment [5], in experiment [7] and in experiment [8] was “inactive” each time. The max activation in experiment [6] was -1.09%.

As to `C[C@@H]1C[C@H]2[C@@H]3CCC4=CC(=O)C=C[C@]4(C)[C@@]3(F)[C@@H](O)C[C@]2(C)[C@@]1(O)C(=O)COC(=O)c1cccc(S(=O)(=O)O)c1`, the Potency result in experiment [1], in experiment [3], in experiment [4], in experiment [5], in experiment [7] and in experiment [8] was “inactive” throughout. In experiment [6], the Potency is 10 µM (active).
